# Reference: the supplement of paper PMC8728848
# Shown is part of a subset that was picked to be rich in the strongest signals.
# B1: MLTim-4 (Mus musculus), Q6U7R4 (protein)
# chain: MSKGLLLLWLVTELWWLYLTPAASEDTIIGFLGQPVTLPCHYLSWSQSRNSMCWGKGSCPNSKCNAELLRTDGTRIISRKSTKYTLLGKVQFGEVSLTISNTNRGDSGVYCCRIEVPGWFNDVKKNVRLELRRAT
# B2: CLEC7A (Homo sapiens), Q9BXN2 (protein)
# chain: MEYHPDLENLDEDGYTQLHFDSQSNTRIAVVSEKGSCAASPPWRLIAVILGILCLVILVIAVVLGTMAIWRSNSGSNTLENGYFLSRNKENHSQPTQSSLEDSVTPTKAVKTTGVLSSPCPPNWIIYEKSCYLFSMSLNSWDGSKRQCWQLGSNLLKIDSSNELGFIVKQVSSQPDNSFWIGLSRPQTEVPWLWEDGSTFSSNLFQIRTTATQENPSPNCVWIHVSVIYDQLCSVPSYSICEKKFSM
# B3: DC SIGN CRD (Homo sapiens), Q9NNX6 (protein)
# chain: QPCPWEWTFFQGNCYFMSNSQRNWHDSITACKEVGAQLVVIKSAEEQNFLQLQSSRSNRFTWMGLSDLNQEGTWQWVDGSPLLPSFKQYWNRGEPNNVGEEDCAEFSGNGWNDDKCNLAKFWICKKSAWSHPQFEK
# B4: TbCVNHOb (Tuber borchii) (protein)
# chain: GSHIGPYMSFYASSEDVRTIEEGGRTWLVGRARRADGSWQDIKLDLDNIIGNRDGHLTWGEQNFTQSASDIRFNFEGGSNVPVLRAKLRNAAGGEQESDLNLGERLTNNNGDLVFN
# What was measured:
# Assay in all cases: glycan array binding signal (z-score within array); higher = stronger binding
# Details in all cases: glycan notation: IUPAC condensed, linker removed
# [1] = molecular target: Fuc(a1-2)Gal(b1-3)GalNAc(b1-3)Gal(a1-4)Gal(b1-4)Glc
# Outline: (§1)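 The binding signal is a Z-score computed within each array. Data were drawn from 3228 arrays in the Consortium for Functional Glycomics database, restricted to those with a known protein sequence. Scores were averaged over arrays of the same protein sequence at different concentrations or buffers, and over linkers, and negative values can be taken as non-binding.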
# [2] = molecular target: Fuc(a1-2)Gal(b1-4)[Fuc(a1-3)]GalNAc(b1-3)Gal(b1-4)[Fuc(a1-3)]GlcNAc
# Outline: as §1
# [3] = molecular target: Fuc(a1-2)Gal(b1-4)[Fuc(a1-3)]GalNAc(b1-3)Gal(b1-4)[Fuc(a1-3)]GlcNAc(b1-3)Gal(b1-4)[Fuc(a1-3)]GalNAc
# Outline: as §1
# [4] = molecular target: Fuc(a1-2)[GalNAc(a1-3)]Gal(b1-4)[Fuc(a1-3)]GlcNAc
# Outline: as §1
# [5] = molecular target: Fuc(a1-3)[Gal(b1-4)]Glc6S
# Outline: as §1
# [6] = molecular target: Fuc(b1-3)GlcNAc
# Outline: as §1
# [7] = molecular target: Gal(a1-4)Gal(b1-4)Gal
# Outline: as §1
# [8] = molecular target: Gal(b1-2)Gal
# Outline: as §1
# [9] = molecular target: Gal(b1-3)Gal
# Outline: as §1
# [10] = molecular target: Gal(b1-4)GalNAc(b1-3)[Fuc(a1-2)]Gal(b1-4)GlcNAc
# Outline: as §1
# [11] = molecular target: GlcA(b1-3)Gal
# Outline: as §1
# [12] = molecular target: GlcA(b1-6)Gal
# Outline: as §1
# [13] = molecular target: GlcNAc(b1-3)[GlcNAc(b1-4)][GlcNAc(b1-6)]GlcNAc
# Outline: as §1
# [14] = molecular target: Man(a1-2)Man(a1-2)Man(a1-6)[Man(a1-3)]Man
# Outline: as §1
# [15] = molecular target: Man(a1-2)Man(a1-3)[Man(a1-6)]Man(a1-6)[Man(a1-2)Man(a1-3)]Man(b1-4)GlcNAc(b1-4)GlcNAc
# Outline: as §1
# [16] = molecular target: Man(b1-4)GlcNAc
# Outline: as §1
# [17] = molecular target: Neu5Ac(a2-3)Gal(b1-3)GlcNAc
# Outline: as §1
# [18] = molecular target: Neu5Ac(a2-3)Gal(b1-3)GlcNAc6S
# Outline: as §1
# [19] = molecular target: Neu5Ac(a2-3)Gal(b1-4)GlcNAc(b1-3)Gal(b1-3)GlcNAc
# Outline: as §1
# [20] = molecular target: Neu5Ac(a2-8)Neu5Ac(a2-3)[GalNAc(b1-4)]Gal(b1-4)Glc
# Outline: as §1
# [21] = molecular target: Neu5Ac(a2-8)Neu5Ac(a2-8)Neu5Ac(a2-3)[GalNAc(b1-4)]Gal(b1-4)Glc
# Outline: as §1
# [22] = molecular target: Neu5Gc(a2-3)Gal(b1-3)GlcNAc
# Outline: as §1
# [23] = molecular target: Fuc(a1-2)Gal(b1-4)GlcNAc
# Outline: as §1
# [24] = molecular target: Fuc(a1-3)[Gal(b1-4)]GlcNAc(b1-4)Gal(b1-4)[Fuc(a1-3)]GlcNAc(b1-4)Gal(b1-4)[Fuc(a1-3)]GlcNAc
# Outline: as §1
# [25] = molecular target: Fuc(a1-3)[GalNAc(b1-4)]GlcNAc
# Outline: as §1
# [26] = molecular target: Gal(b1-4)GlcNAc(b1-3)Gal(b1-4)Glc
# Outline: as §1
# [27] = molecular target: Gal3S(b1-4)GlcNAc6S
# Outline: as §1
# [28] = molecular target: Gal3S6S(b1-4)GlcNAc6S
# Outline: as §1
# [29] = molecular target: GalNAc(b1-3)Gal(a1-4)Gal(b1-4)GlcNAc
# Outline: as §1
# [30] = molecular target: GlcNAc(b1-3)GalNAc
# Outline: as §1
# [31] = molecular target: GlcNAc(b1-4)GlcNAc(b1-4)GlcNAc(b1-4)GlcNAc(b1-4)GlcNAc
# Outline: as §1
# [32] = molecular target: Kdn(a2-3)Gal(b1-4)GlcNAc
# Outline: as §1
# [33] = molecular target: Man(a1-3)[Man(a1-6)]Man(a1-6)[Man(a1-2)Man(a1-3)]Man(b1-4)GlcNAc(b1-4)GlcNAc
# Outline: as §1
# [34] = molecular target: Neu5Ac(a2-3)Gal(b1-4)GlcNAc6S
# Outline: as §1
# [35] = molecular target: Neu5Ac(a2-6)Gal(b1-4)GlcNAc6S
# Outline: as §1
# [36] = molecular target: Neu5Ac(a2-8)Neu5Ac(a2-8)Neu5Ac
# Outline: as §1
# [37] = molecular target: Neu5Ac(a2-8)Neu5Ac(a2-8)Neu5Ac(a2-3)Gal(b1-4)Glc
# Outline: as §1
# [38] = molecular target: Fuc(a1-2)Gal(b1-3)GalNAc(b1-4)[Neu5Ac(a2-3)]Gal(b1-4)Glc
# Outline: as §1
# [39] = molecular target: Fuc(a1-2)Gal(b1-4)[Fuc(a1-3)]GlcNAc
# Outline: as §1
# [40] = molecular target: Fuc(a1-2)[Gal(a1-3)]Gal(b1-4)Glc
# Outline: as §1
# [41] = molecular target: Gal(b1-3)GalNAc(b1-4)Gal(b1-4)Glc
# Outline: as §1
# [42] = molecular target: Gal(b1-3)GalNAc(b1-4)[Neu5Ac(a2-3)]Gal(b1-4)Glc
# Outline: as §1
# [43] = molecular target: Gal4S(b1-4)GlcNAc
# Outline: as §1
# [44] = molecular target: Gal6S(b1-4)GlcNAc
# Outline: as §1
# [45] = molecular target: GlcNAc(b1-4)[GlcNAc(b1-6)]GalNAc
# Outline: as §1
# [46] = molecular target: Man(a1-2)Man(a1-2)Man(a1-3)[Man(a1-2)Man(a1-6)[Man(a1-3)]Man(a1-6)]Man(b1-4)GlcNAc(b1-4)GlcNAc
# Outline: as §1
# [47] = molecular target: Neu5Ac(a2-3)Gal
# Outline: as §1
# [48] = molecular target: Neu5Ac(a2-3)Gal(b1-3)[Fuc(a1-4)]GlcNAc
# Outline: as §1
# [49] = molecular target: Neu5Ac(a2-3)Gal(b1-4)GlcNAc
# Outline: as §1
# [50] = molecular target: Neu5Ac(a2-3)Gal6S(b1-4)[Fuc(a1-3)]GlcNAc
# Outline: as §1
# [51] = molecular target: Fuc(a1-2)Gal(b1-3)GalNAc(b1-3)Gal(b1-4)Glc
# Outline: as §1
# [52] = molecular target: Fuc(a1-2)Gal(b1-4)Glc
# Outline: as §1
# [53] = molecular target: Fuc(a1-2)Gal(b1-4)GlcNAc(b1-3)Gal(b1-4)GlcNAc
# Outline: as §1
# [54] = molecular target: Fuc(a1-3)[Gal3S(b1-4)]GlcNAc
# Outline: as §1
# [55] = molecular target: Gal(a1-6)Glc
# Outline: as §1
# [56] = molecular target: Gal(b1-3)[Fuc(a1-4)]GlcNAc(b1-3)Gal(b1-4)GlcNAc
# Outline: as §1
# [57] = molecular target: Gal(b1-3)[Neu5Ac(a2-6)]GlcNAc
# Outline: as §1
# [58] = molecular target: Gal(b1-3)[Neu5Ac(a2-6)]GlcNAc(a1-4)Gal(b1-4)Glc
# Outline: as §1
# [59] = molecular target: GalNAc(b1-4)GlcNAc
# Outline: as §1
# [60] = molecular target: GlcNAc(b1-3)Gal
# Outline: as §1
# [61] = molecular target: GlcNAc(b1-4)GlcNAc(b1-4)GlcNAc
# Outline: as §1
# [62] = molecular target: Man(a1-2)Man(a1-2)Man(a1-3)Man
# Outline: as §1
# [63] = molecular target: Man(a1-3)[Man(a1-6)]Man(b1-4)GlcNAc(b1-4)GlcNAc
# Outline: as §1
binder,measurement,setting,value
B1,glycan array binding signal (z-score),[1],-0.142
same,glycan array binding signal (z-score),[2],-0.799
same,glycan array binding signal (z-score),[3],0.195
same,glycan array binding signal (z-score),[4],0.41
same,glycan array binding signal (z-score),[5],2.31
same,glycan array binding signal (z-score),[6],-0.108
same,glycan array binding signal (z-score),[7],0.491
same,glycan array binding signal (z-score),[8],1.47
same,glycan array binding signal (z-score),[9],0.543
same,glycan array binding signal (z-score),[10],-0.991
same,glycan array binding signal (z-score),[11],6.6
same,glycan array binding signal (z-score),[12],2.97
same,glycan array binding signal (z-score),[13],-0.523
same,glycan array binding signal (z-score),[14],0.353
same,glycan array binding signal (z-score),[15],-0.137
same,glycan array binding signal (z-score),[16],1.06
same,glycan array binding signal (z-score),[17],-0.547
same,glycan array binding signal (z-score),[18],2.45
same,glycan array binding signal (z-score),[19],-0.655
same,glycan array binding signal (z-score),[20],-0.484
same,glycan array binding signal (z-score),[21],-0.741
same,glycan array binding signal (z-score),[22],-0.343
B2,glycan array binding signal (z-score),[1],0.301
same,glycan array binding signal (z-score),[23],-0.842
same,glycan array binding signal (z-score),[24],0.278
same,glycan array binding signal (z-score),[25],-0.149
same,glycan array binding signal (z-score),[26],0.542
same,glycan array binding signal (z-score),[27],1.21
same,glycan array binding signal (z-score),[28],5.19
same,glycan array binding signal (z-score),[29],0.773
same,glycan array binding signal (z-score),[30],3.29
same,glycan array binding signal (z-score),[31],-0.613
same,glycan array binding signal (z-score),[32],0.64
same,glycan array binding signal (z-score),[33],0.549
same,glycan array binding signal (z-score),[34],-0.22
same,glycan array binding signal (z-score),[35],0.583
same,glycan array binding signal (z-score),[36],4.19
same,glycan array binding signal (z-score),[37],1.53
B3,glycan array binding signal (z-score),[1],-0.37
same,glycan array binding signal (z-score),[38],-0.377
same,glycan array binding signal (z-score),[2],5.67
same,glycan array binding signal (z-score),[3],3.54
same,glycan array binding signal (z-score),[39],4.18
same,glycan array binding signal (z-score),[40],-0.339
same,glycan array binding signal (z-score),[24],5.8
same,glycan array binding signal (z-score),[41],-0.385
same,glycan array binding signal (z-score),[42],-0.363
same,glycan array binding signal (z-score),[43],-0.361
same,glycan array binding signal (z-score),[44],-0.39
same,glycan array binding signal (z-score),[12],-0.392
same,glycan array binding signal (z-score),[45],-0.371
same,glycan array binding signal (z-score),[46],2.91
same,glycan array binding signal (z-score),[47],-0.339
same,glycan array binding signal (z-score),[48],-0.076
same,glycan array binding signal (z-score),[49],-0.387
same,glycan array binding signal (z-score),[50],-0.394
B4,glycan array binding signal (z-score),[1],2.01
same,glycan array binding signal (z-score),[51],4.24
same,glycan array binding signal (z-score),[52],0.347
same,glycan array binding signal (z-score),[53],-0.268
same,glycan array binding signal (z-score),[54],-0.469
same,glycan array binding signal (z-score),[7],4.24
same,glycan array binding signal (z-score),[55],0.38
same,glycan array binding signal (z-score),[56],-0.231
same,glycan array binding signal (z-score),[57],-0.484
same,glycan array binding signal (z-score),[58],4.83
same,glycan array binding signal (z-score),[10],-0.367
same,glycan array binding signal (z-score),[59],-0.366
same,glycan array binding signal (z-score),[12],-0.483
same,glycan array binding signal (z-score),[60],-0.16
same,glycan array binding signal (z-score),[13],-0.077
same,glycan array binding signal (z-score),[61],-0.364
same,glycan array binding signal (z-score),[62],5.4
same,glycan array binding signal (z-score),[46],-0.449
same,glycan array binding signal (z-score),[63],-0.197
same,glycan array binding signal (z-score),[16],0.106
same,glycan array binding signal (z-score),[18],-0.045
